In all, about 330,000 compounds went through this assay and about 1,900 (0.58%) were called active. Another 4% or so got no clear call; they are omitted. Cut-off read from the data, not from the text of the source: inconclusive = inhibition above about 70% without an active follow-up result; inactive = below that. The list is a sample of the results. Measured potencies and affinities stand elsewhere.
Test: M. tuberculosis growth inhibition, HTS (AID 449762);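 note: bacterial growth assessed after seven days of incubation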
Conditions: M. tuberculosis H37Rv growth inhibition, 7H9 media; at 25 µM; active compounds read high

| Compound | inhibition |
| --- | --- |
| NS(=O)(=O)c1ccc(NC(=O)CSC2CCCCC2)cc1 | -6.63% (inactive) |
| COc1ccc(NC(=O)CNC(=O)C2CCCCC2)cc1 | 13.5% (inactive) |
| CCC(C)NC(=O)CN1C(=O)NC2(CCOc3ccccc32)C1=O (stereo unspecified) | 7.03% (inactive) |
| CC(C)C1(C(C)C)OC(=O)c2ccccc21 | 0.62% (inactive) |
| CCCn1ncc(CN2CCC(Cc3cccc(F)c3)(C(=O)OCC)CC2)c1C | -1.6% (inactive) |
| N=c1n(Cc2ccccc2)c2ccccc2n1CC(O)COc1ccccc1 (stereo unspecified) | 14.3% (inactive) |
| COc1ccc(OCC(O)Cn2c(=N)n(Cc3ccccc3)c3ccccc32)cc1 (stereo unspecified) | 26.5% (inactive) |
| CC(=O)CCC(=O)N1CCCC(CNC(=O)c2ccc(-c3ccccc3)cc2)C1 (stereo unspecified) | -4.64% (inactive) |
| CSCC(=O)N1CCCC(CNC(=O)c2ccc(-c3ccccc3)cc2)C1 (stereo unspecified) | 3.04% (inactive) |
| CC(C)(C)OC(=O)C[C@H]1C/C=C\C[C@H](CC(=O)NCCO)C(=O)NC[C@H](c2ccccc2)OC1=O | -2.46% (inactive) |
| COc1cccc(N(C(=O)CNC(=O)c2ccco2)C(C(=O)NC2CCCC2)c2ccncc2)c1 (stereo unspecified) | 0.28% (inactive) |
| O=C(O)CCCn1cc(NC(=O)COc2ccccc2)cn1 | 1.85% (inactive) |
| Clc1ccc(SCCn2ccnc2)cc1 | -6.09% (inactive) |
| O=C(Cc1ccc(Cl)cc1)NCCCn1ccnc1 | 0.59% (inactive) |
| CCNCCNC(=O)c1c(O)c2c([nH]c1=O)CCCC2 | -0.1% (inactive) |
| Cc1nn(Cc2ccc(Cl)cc2Cl)c(C)c1NC(=O)CCl | 70.1% (inactive) |
| Cc1ccc(CCNC(=O)C2CC(c3cccc(F)c3)=NO2)cc1 (stereo unspecified) | 0.56% (inactive) |
| C=CCOc1ccc(CNc2nccs2)cc1OC | -5.03% (inactive) |
| C=CCOc1c(Cl)cc(CNc2nccs2)cc1OC | 56.1% (inactive) |
| CCCOc1ccc(C(=O)N/N=C/c2c[nH]c3ccc(Br)cc23)cc1 | 1.55% (inactive) |
| COc1ccccc1Nc1cc(C)nc2c(C)ccc([N+](=O)[O-])c12 | -0.28% (inactive) |
| Cc1cc(Nc2ccccc2)c2c([N+](=O)[O-])cc(C)c(C)c2n1 | 6.4% (inactive) |
| COC(=O)C1=C(COc2ccc(C=O)cc2OC)NC(=O)NC1c1cc(C)ccc1C (stereo unspecified) | -8.91% (inactive) |
| Cc1cc(C)c2oc(=O)cc(CN3CCC(C)CC3)c2c1 | 5.8% (inactive) |

| Compound | inhibition |
| --- | --- |
| Cc1coc2c(C)c3oc(=O)c(CCC(=O)N4CCC(C(=O)NCCCC(=O)O)(c5ccccc5)CC4)c(C)c3cc12 | 5.29% (inactive) |
| CC12CCC(C(=O)Nc3cccnc3)(CC1=O)C2(C)C (stereo unspecified) | -6.21% (inactive) |
| O=C(NCC1CCCO1)c1ccc([N+](=O)[O-])o1 (stereo unspecified) | -10.8% (inactive) |
| O=C(NN(c1ccccc1)c1ccccc1)c1ccc([N+](=O)[O-])o1 | 56.9% (inactive) |
| C=CCn1c(SCC(=O)NCC2CCCO2)nc2scc(-c3ccccc3)c2c1=O (stereo unspecified) | -12.7% (inactive) |
| CCOCCCNC(=S)NCCCNc1nc2cc3c(cc2cc1C#N)OCO3 | -2.17% (inactive) |
| Cc1ccc(C(=O)/C=C/Nc2ccc(S(=O)(=O)Nc3cc(C)nc(C)n3)cc2)cc1 | 4.23% (inactive) |
| CCOc1cc(/C=N/NC(=O)C(=O)Nc2cc(Cl)ccc2C)ccc1O | 5.58% (inactive) |
| CC(=O)c1cnn(-c2ccccc2)c1C | -0.96% (inactive) |
| Cc1c(C(=O)NCc2ccccc2)cnn1-c1ccccc1 | 0.38% (inactive) |
| O=C(NN=C1CCCCCC1)c1ccc(Cl)s1 | -7.6% (inactive) |
| O=C(Nc1ccc(N2CCN(C(=O)c3ccccc3F)CC2)cc1)c1cncc(Br)c1 | 32.6% (inactive) |
| COc1ccc(NC(=O)CN(C)CC(=O)N(C)C2(C#N)CCC(C)CC2)cc1 (stereo unspecified) | 6.58% (inactive) |
| O=C1Nc2ccccc2/C1=N\c1sc2c(c1C(=O)Nc1ccccc1)CCCC2 | -6.89% (inactive) |
| COc1ccc(-c2noc(N3CCC(C(=O)Nc4ccccc4F)CC3)n2)cc1 | -6.51% (inactive) |
| COc1ccc(N2CCc3c(C)nc(SC)nc32)cc1 | 37.6% (inactive) |
| CSc1nc(C)c2c(n1)N(c1ccc(F)cc1)CC2 | 5.53% (inactive) |
| Cc1cccc(NC(=O)Cn2nnc(-c3cccs3)n2)c1C | 4.16% (inactive) |
| Cc1cc2ccccc2c(=O)n1CC(=O)NCC(=O)N1CCN(c2ccccc2)CC1 | 3.46% (inactive) |
| CC12CCC(C(=O)N3CCCCCC3)(OC1=O)C2(C)C (stereo unspecified) | 0.66% (inactive) |
| O=C(c1ccc2nc(N3CCOCC3)sc2c1)N1CCCC1 | -5.7% (inactive) |
| O=C(c1ccc2nc(N3CCOCC3)sc2c1)N1CCN(C(=O)c2ccco2)CC1 | -6.14% (inactive) |
| Cc1ccc(S(=O)(=O)N(C)c2ccc(OCC(=O)Nc3ccc(C(=O)N(C)C)cc3)cc2)cc1C | -1.34% (inactive) |
| Cn1cc(C(=O)N/N=C/C2=C(N3CCOCC3)C(=C/c3ccc([N+](=O)[O-])cc3)/CC2)ccc1=O | 2.15% (inactive) |

| Compound | inhibition |
| --- | --- |
| COc1cc(C(=O)NC(=S)Nc2ccc3[nH]c(=O)[nH]c3c2)cc(OC)c1OC | 5.44% (inactive) |
| COCCCN1C(=O)C(=O)/C(=C(/O)c2ccc(OC)cc2)C12C(=O)N(C)c1ccccc12 (stereo unspecified) | 0.02% (inactive) |
| O=C(/C=C\c1cccs1)c1c(O)ccc2ccc(=O)oc12 | 69.8% (inactive) |
| CCN(CC)S(=O)(=O)c1ccc2oc(SCC(=O)NC3CC3)nc2c1 | -7.6% (inactive) |
| CCN(CC)S(=O)(=O)c1ccc2oc(SCC(=O)NCc3ccccc3)nc2c1 | -7.94% (inactive) |
| COC(=O)C1=C(C)N(c2ccc(OC)cc2)C(=O)/C1=C\c1cccs1 | -1.06% (inactive) |
| CC(=O)c1ccc(OCC(=O)c2cc(C)n(-c3ccc4c(c3)OCO4)c2C)cc1 | -1.32% (inactive) |
| O=C(c1cc(Br)ccc1Cl)N1CCN(c2ncccn2)CC1 | 6.19% (inactive) |
| COCCN(C(=S)Nc1cccc(C)c1C)C(C)c1ccco1 (stereo unspecified) | 4.25% (inactive) |
| CCCNC(=O)C(Cc1ccccc1)NC(=O)c1ccc(C(C)(C)C)cc1 (stereo unspecified) | -2.64% (inactive) |
| CC(=O)C1=C(O)C(=O)N(c2cccc(Br)c2)C1c1ccc(Br)cc1 (stereo unspecified) | 1.06% (inactive) |
| COc1ccc(-c2noc(CSc3nc(-c4ccccc4)cc(=O)[nH]3)n2)cc1 | -1.49% (inactive) |
| NC1=NC2(CCCC2)n2c(nc3ccccc32)N1 | 1.5% (inactive) |
| CC1CCC2(CC1)N=C(N)Nc1nc3ccccc3n12 (stereo unspecified) | 11.2% (inactive) |
| c1ccc(-c2cc3c(ccc4nonc43)nn2)cc1 | -0.15% (inactive) |
| O=C(O)c1cc(-c2ccccc2)nc2ccccc12 | -1.59% (inactive) |
| COc1cc(C(=O)NCC(c2cccs2)N2CCOCC2)cc(OC)c1OC (stereo unspecified) | 7.52% (inactive) |
| COc1ccc2c(c1)O/C(=C\c1ccco1)C2=O | -4.09% (inactive) |
| CCC(=O)Oc1ccc2c(c1)O/C(=C\c1ccco1)C2=O | 6.29% (inactive) |
| Cc1ccccc1OCC(O)Cn1c(N2CCCCC2)nc2c1c(=O)[nH]c(=O)n2C (stereo unspecified) | 6.49% (inactive) |
| Cc1cc(C)nc(-n2ncc3c2CC(c2ccccc2C)CC3=O)n1 (stereo unspecified) | 3.74% (inactive) |
| Cc1ccc(O)c(-c2cc(-c3ccccc3F)[nH]n2)c1 | 33.9% (inactive) |
| Cc1ccc(-c2cc(-c3ccc(C)cc3O)[nH]n2)cc1 | 17.4% (inactive) |
| O=C1CN(C(=O)COC(=O)CCC(=O)c2ccc(F)cc2)c2ccccc2N1 | -6.63% (inactive) |

| Compound | inhibition |
| --- | --- |
| CCOCCn1c(CN2CCN(C(=O)c3ccco3)CC2)nc2c1c(=O)n(C)c(=O)n2C | 5.24% (inactive) |
| COc1cc(C(=O)OC2CC3CCC2(C)C3(C)C)ccc1OC(C)=O (stereo unspecified) | -10.7% (inactive) |
| O=c1cc(-c2ccccc2)nc(Cc2c(Cl)cccc2Cl)[nH]1 | 8.31% (inactive) |
| COCc1cc(=O)[nH]c(Cc2c(Cl)cccc2Cl)n1 | 3.62% (inactive) |
| O=C(NCc1ccccn1)C(=O)Nc1cc2c3c(c1)CC(=O)N3CCC2 | 5.14% (inactive) |
| COc1ccc(C(=O)OCC(=O)c2cc(OC)ccc2OC)c(OC)c1 | -2.93% (inactive) |
| COc1cccc(C(=O)OCC(=O)c2ccc(Br)s2)c1 | -2.52% (inactive) |
| CSc1nc2nc(-c3ccc(F)cc3)c(CCN3CCN(C)CC3)cn2n1 | -4.6% (inactive) |
| CNc1nc(NCc2ccccc2)c2ccccc2n1 | 16.5% (inactive) |
| OCCNc1nc(NCc2ccccc2)c2ccccc2n1 | 5.73% (inactive) |
| CC1(/[N+]([O-])=C/c2ccc(Cl)cc2Cl)CCCCC1=O (stereo unspecified) | 3.79% (inactive) |
| O=C(Cn1c(CO)nc2ccccc21)NC1CCCCCC1 | -4.47% (inactive) |
| COCCN(C(=O)c1csnn1)C(C(=O)NC1CCCC1)c1ccccc1F (stereo unspecified) | -6.7% (inactive) |
| COc1cc(OC)nc(-n2ncc(OC)c(Br)c2=O)n1 | -1.81% (inactive) |
| COC(=O)c1cnn(-c2nc(OC)cc(OC)n2)c1C | 5.96% (inactive) |
| CSc1ccc(CN2C(=O)NC3(CCCCCCC3)C2=O)cc1 | 3.48% (inactive) |
| COc1cc2c(cc1O)CCN(C(=O)CSc1nncn1C)[C@@H]2C | -6.62% (inactive) |
| O=C(NCc1cccc(Br)c1)C1CC(c2ccccc2C(F)(F)F)=NO1 (stereo unspecified) | 1.36% (inactive) |
| COC(=O)CCCCC1SCC(NC(=O)c2ccccc2)C1Cl (stereo unspecified) | -3.83% (inactive) |
| COC(=O)CCCCC1SCC(NC(=O)c2ccccc2)C1OC(C)=O (stereo unspecified) | 4.8% (inactive) |
| COC(=O)c1cc(C#N)c(N2CCN(C)CC2)nc1C | -0.25% (inactive) |
| O=C(COc1ccccc1)NCC(=O)N1CCCCCC1 | -3.96% (inactive) |
| CCn1cc(Cl)c(C(=O)N2N=C(c3ccc4ccccc4c3)CC2c2ccccc2O)n1 (stereo unspecified) | 0.64% (inactive) |
| CCn1cc([N+](=O)[O-])c(C(=O)N2N=C(c3ccc(O)c(OC)c3)CC2c2ccccc2O)n1 (stereo unspecified) | -14.8% (inactive) |

From PubChem BioAssay AID449762 (Southern Research Specialized Biocontainment Screening …, 2010)
